Assay outcomes: PubChem BioAssay, National Center for Advancing Translational Sciences (NCATS)
ELG1 repair inh = blocks ELG1-dependent DNA repair in HEK293T cells. HEK293T ELG1-luciferase reporter, luminescence, 16 h; DNA damage induced by 5-fluorouridine. Potency, µM (doses to about 46.1 µM), for inactives: at the highest dose activity change, negative = inhibition, actives largely listed as inhibitors. 330,000 tested, 2.3% active. AID 504467; further: potency means the concentration at half of the fitted maximal effect; nearly all actives have a fitted effect of over 55% in size
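HEK293T cells expressing luciferase-tagged ELG1 (2,000/well) received 5-Fluorouridine plus compound or DMSO for 16 hr at 37 °C. Luciferase was read by ONE-Glo luminescence after 30 min at room temperature.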
TDP1 cell noCPT = qHTS for Inhibitors of human tyrosyl-DNA phosphodiesterase 1 (TDP1): qHTS in cells in absence of CPT | DT40 Tdp1-/- hTDP1 cells, no CPT, ATP luminescence, 48 h | 420,000 tested, 15% active | Potency, µM (highest dose often 46.2 µM), inactives show at the highest dose activity change, negative = growth inhibition, most hits filed as inhibitors; further: potency means the concentration at half of the fitted maximal effect; nearly all actives have a fitted effect of over 55% in size
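Chicken DT40 Tdp1-/- cells complemented with human TDP1, screened without camptothecin (DMSO vehicle only), 400 cells/well. Compounds pin-transferred, cells incubated at 37 °C for at least 48 hr. Growth read as ATP-dependent luminescence (CellTiter-Glo, 30 min at RT).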
TDP1 cell CPT = growth inhibition of DT40 Tdp1-/-;hTDP1 cells with camptothecin (screen for TDP1 inhibitors); AID 686979; chicken DT40 Tdp1-/-;hTDP1 cells + 20 nM CPT, ATP luminescence, 48 h; 420,000 tested, 12% active; Potency, µM (titrated, usually from 46.2 µM), for the others: top-dose activity change, negative = growth inhibition, usual class: inhibitors; further: potency means the concentration at half of the fitted maximal effect; nearly all actives have a fitted effect of over 55% in size
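Cell growth measured by CellTiter-Glo luminescence after a minimum 48 h, 37 C compound exposure with 20 nM CPT in Tdp1-knockout DT40 cells stably expressing hTDP1, seeded 400/well; qHTS titration format.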
HT1080 IDH1KD tx = HT-1080 IDH1 knockdown cell toxicity (counter line); HT-1080 IDH1 knockdown viability, ATP luminescence, 48 h; Potency, µM (highest dose often 46.1 µM), inactives show at the highest dose activity, negative = toxicity, usual class: cytotoxic; 360,000 tested, 2% active; AID 686971;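 further: potency means the concentration at half of the fitted maximal effect; 0% = DMSO wells and -100% = cell-free medium wells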
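HT-1080-IDH1KD cells (IDH1 knocked down), 750/well in RPMI with 5% FBS, treated with compound 48 h at 37 degrees C. Viability by CellTiter-Glo luminescence, normalised to DMSO and no-cell wells; concentration-response curves classed.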
HT1080NT lethal = kills 2HG-producing HT-1080-NT fibrosarcoma cells; HT-1080-NT fibrosarcoma viability, CellTiter-Glo ATP luminescence, 48 h; Potency, µM (highest dose often 46.1 µM), for inactives: top-dose activity, negative = less viability, usual class: cytotoxic; 360,000 tested, 1.6% active; AID 686970;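 further: NT is the 2HG producing partner of a matched IDH1 knockdown line; potency means the concentration at half of the fitted maximal effect; 0% = DMSO-treated cells and -100% = media-only wells without cells; nearly all actives have a fitted effect of over 55% in size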
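Luminescent CellTiter-Glo readout after 48 hours of compound exposure at 37 degrees C defined viability of HT-1080-NT cells. Activity was normalized to DMSO wells and cell-free media wells; concentration-response curves were fitted and assigned curve classes.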
IL-1B inflam inh = inhibitors of inflammasome signaling (IL-1 beta secretion). THP-1 LPS/ATP IL-1B secretion, AlphaLISA, 16 h; stronger effect = lower value. activity change, % at 57.5 µM. 360,000 tested, 4.7% active; in the data active means activity change below about -50%; inconclusive means mostly about -30% to -49%
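THP-1 cells pretreated 1 hr with compounds (up to 57.5 uM final), then stimulated with LPS (250 ng/mL final) plus ATP (1.25 mM final); secreted IL-1B measured by AlphaLISA after 16 hr, decreased signal indicating inhibition.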
Numbers without * were called inactive; u = inconclusive; x = no result shown; [ ] = dose if it differs, or a comment. The list is not random: actives were taken first. Their share in the collection is about 19%. Unless noted, the call rests on the fitted dose curve; in most records, active means well fitted curve in the direction sought with a large enough effect; inconclusive means small, poorly fitted or top-dose-only effect, or another doubt; inactive means no such curve, though single readings can be large; an effect the other way counts as inactive or inconclusive. Unless noted, on the % scale 0 is the no-effect control and ±100 the full control effect.

SMILES	ELG1 repair inh	TDP1 cell noCPT	TDP1 cell CPT	HT1080 IDH1KD tx	HT1080NT lethal	IL-1B inflam inh
Cc1cccc(NC(=O)N2CCN(C(=O)c3nsc4ccccc34)CC2)c1C	x	u	-3%	x	x	x
N#CC1=C(N)N(c2ccccc2)C(c2ccco2)C1(C#N)C#N (stereo not given)	1%	u	u	u	-12%	-29
O=C(NCCCN1CCN(c2cccc(Cl)c2)CC1)Nc1ccccc1C(F)(F)F	x	u	15µM*	x	x	x
O=C(CN1C(=O)/C(=C/c2ccccc2Cl)SC1=S)NC1CCS(=O)(=O)C1 (stereo not given)	1%	-6%	-20%	-5%	-14%	-8
CCc1ccc(NC(=O)C2CCC(CNS(=O)(=O)c3ccc4c(c3)C(C)(C)C(=O)N4C)CC2)cc1 (stereo not given)	x	6%	-2%	x	x	x
COc1ccc2c(c1)CC/C(=C/c1ccncc1)C2=O	-24%	16µM*	16µM*	-10%	0%	-105*
CCC(C)Nc1nc(-c2ccccn2)nc2ccccc12 (stereo not given)	u	3.7µM*	4.1µM*	u	u	-20
O=C1CCSC2(C(=O)N(Cc3ccc(F)cc3)c3ccccc32)N1c1ccc(F)c(F)c1 (stereo not given)	x	10µM*	7.3µM*	x	x	x
O=C(O)c1ccccc1C=NN1CCCCCC1	x	0%	3%	6%	-9%	20
COc1cccc(OC)c1C(=O)Nc1nc(COc2ccccc2)cs1	u	u	-26%	-10%	1%	9
Cc1ccc([C@H]2C[C@@H](O)[C@H](n3cc(-c4ccc(F)cc4)nn3)CN2C(=O)C2CCCCC2)cc1	x	23µM*	u	-26%	-19%	-20
Cc1ccc(-n2nc(C)c3nc(CCC(=O)Nc4cccc(F)c4)c(=O)n(C)c32)cc1	x	-6%	-14%	x	x	x
Cc1ccc(NS(=O)(=O)c2cccc(C(=O)NC3CCN(Cc4ccccc4)CC3)c2)c(C)c1	x	u	9.2µM*	u	u	u
Cc1ccc(C(=O)Nc2cccc([N+](=O)[O-])c2)cc1S(=O)(=O)Nc1ccc(C(=O)O)cc1	7%	3%	2%	5%	9%	0
COc1ccc(/C=C2\CCc3ccccc3C2=O)cc1Cn1cccn1	-3%	u	21µM*	-16%	-5%	u
Cc1ccc(CC(=O)Nc2c(C(=O)N3CCN(c4ccccc4F)CC3)oc3ccccc23)cc1	x	18µM*	u	x	x	x
Cc1ccc(-c2nc3c4ccccc4ccn3c2Cc2ccccc2C(F)(F)F)cc1	x	16µM*	u	8%	10%	22
FC(F)(F)c1cccc(N2CCN(C3CC4CCC3C4)CC2)c1 (stereo not given)	-6%	u	-30%	u	-19%	29
Cn1c(C(=O)N2CCCC(C(=O)NCc3ccc4c(c3)OCO4)C2)cc2sccc21 (stereo not given)	u	23µM*	u	0%	16%	3
Cn1c(SCC(=O)c2ccccc2)nnc1-c1cccs1	u	u	-1%	-1%	4%	0
Cc1ccc(OCc2cc(C(=O)NCCn3cccn3)no2)cc1C	u	-8%	u	6%	9%	27
COCC(=O)Nc1cc(C(=O)N2CCN(C)C(c3ccccc3)C2)c2c(c1)nc(-c1ccncc1)n2C (stereo not given)	x	-8%	-7%	x	x	x
Fc1ccc(N2CCN(Cc3ccc4c(c3)CN(Cc3cccn3-c3ncccn3)CCO4)CC2)cc1	x	u	3%[9.04 µM]	x	x	x
CCC(=O)N1CCc2cc(S(=O)(=O)NC(C(=O)Nc3cc(OC)cc(OC)c3)C(C)C)ccc21 (stereo not given)	x	-16%	-9%	x	x	x
COc1cc(NC(=O)CSc2nc3nc(C)c(Cc4ccc(C)cc4)c(C)n3n2)cc(OC)c1	x	8.2µM*	u	x	x	x
CS(=O)(=O)N1CCC(C(=O)N2CCN(c3ccc(F)cc3)CC2)CC1	-4%	-12%	-23%	14%	18%	8
